Experimental data from PubChem BioAssay (NCI).
About 83,000 compounds went through this panel and 20% of them were active in at least one assay; those are over-represented in the sample as a whole.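 How to read the values: 0–100, growth inhibition (40 = 60% inhibited); 0, no net growth; -100 to 0, cell death (-40 = 40% of starting cells died; -100 = all dead).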 Unmarked numbers belong to inactive results. Active and inactive are the calls of the source. How the source made its calls: active means growth percent below 10; inactive means the rest.

Legend:
Experiment in all cases: NCI-60 one-dose screen, 48 h (100 = growth as untreated, 0 = no growth, -100 = all killed)
Settings in all cases: 10 µM
HT29 colon = test system: HT29 colon
SNB-75 CNS = test system: SNB-75 CNS
SNB-19 CNS = test system: SNB-19 CNS
U251 CNS = test system: U251 CNS
PC-3 prostate = test system: PC-3 prostate
SK-MEL-5 melanoma = test system: SK-MEL-5 melanoma
UACC-62 melanoma = test system: UACC-62 melanoma
LOX IMVI melanoma = test system: LOX IMVI melanoma
SK-MEL-28 melanoma = test system: SK-MEL-28 melanoma
SK-MEL-2 melanoma = test system: SK-MEL-2 melanoma

Row | Compound | growth (HT29 colon) | growth (SNB-75 CNS) | growth (SNB-19 CNS) | growth (U251 CNS) | growth (PC-3 prostate) | growth (SK-MEL-5 melanoma) | growth (UACC-62 melanoma) | growth (LOX IMVI melanoma) | growth (SK-MEL-28 melanoma) | growth (SK-MEL-2 melanoma)
1 | Cc1ccc(-c2n[nH]c(=O)c3noc(-c4ccc(C)cc4)c23)cc1 | 6.9% (active) | -15% (active) | 56% | 27.7% | 28% | 15.9% | 28.6% | 44% | 52% | 9.04% (active)
2 | COc1ccc(OC)c2c1C(=O)CC2C (stereo not given) | 108% | 93% | 99.6% | 100% | 97.5% | 94.4% | 96.4% | 100% | 101% | 121%
3 | COc1ccc2c(c1OC)O/C(=C\c1ncc([N+](=O)[O-])n1C)C2=O | -20.8% (active) | 76.6% | 66.2% | 55.2% | 60.2% | -66.5% (active) | 0.211% (active) | 0.891% (active) | -38% (active) | -58.9% (active)
4 | CCCCC/C=C/C(=O)CCc1ccc(O)c(OC)c1 | 93.1% | 63% | 87.1% | 79.6% | 55.8% | 97.7% | 83.1% | 23.7% | 95.8% | 121%
5 | CN(C)c1ccc(Cc2ccc(N(C)C)cc2Cl)c(Cl)c1 | 102% | 77.7% | 102% | 110% | 86.8% | 91.9% | 88.6% | 96% | 105% | 113%
6 | CO/N=C(/C(=O)NC1C(=O)N2C(C(=O)O)=C(COC(N)=O)CSC12)c1ccco1 (stereo not given) | 111% | 91.6% | 95.5% | 107% | 101% | 110% | 103% | 102% | 114% | 100%
7 | c1ccc2c(c1)oc1c3cccnc3ccc21 | 95.8% | 70.1% | 95.3% | 97.9% | 79.3% | 96.7% | 92.8% | 87.1% | 92.7% | 96.9%
8 | C#Cc1ccc(-n2c(/C=C/c3ccc(Cl)c(F)c3)nc3ncccc3c2=O)cc1 | -53.5% (active) | -64.7% (active) | 22% | -53.9% (active) | 2.16% (active) | -97.5% (active) | -55.9% (active) | -57% (active) | -8.26% (active) | -60.2% (active)
9 | CCC(=O)N1C/C(=C/c2ccc(Cl)cc2)C(=O)/C(=C/c2ccc(Cl)cc2)C1 | -72.8% (active) | 20% | -19.3% (active) | -80.1% (active) | -44.1% (active) | -64.1% (active) | -74.8% (active) | -85.7% (active) | -74.2% (active) | -21.5% (active)
10 | O=[P@@]1(c2ccccc2)O[C@H](COCc2ccccc2)[C@@H](OCc2ccccc2)[C@H](OCc2ccccc2)[C@H]1O | 90.8% | -12.1% (active) | 55.3% | 39.4% | 78.7% | 73% | 50.8% | 95.7% | 97% | 67.2%
